In PubChem BioAssay:
Activity calls are given as the source filed them.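 Rule for the calls, unless noted: active = superoxide response below 65% of plate, a cut near 3 SD across the whole screen; inactive = the rest.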

Target: Integrin beta-1 (Homo sapiens) + Integrin alpha-4 (Homo sapiens) (UniProt P13612+P05556)
Assay: inhibition of HUTS-21 binding to VLA-4, pilot screen, VLA-4 allosteric modulator project, U937 cells, HUTS-21 mAb, flow cytometry, validation set (AID 2674;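 active = inhibition above 50%, about 3 SD of the validation set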;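 note: antibody binding induced by the VLA-4 ligand LDV present at three times its Kd; 0% = LDV ligand with antibody and no compound and 100% = antibody without LDV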)
Conditions: HUTS-21 LIBS mAb binding, at 6.7 µM, hits give high values, binding induced by LDV ligand

Integrin beta-1 (Homo sapiens) + Integrin alpha-4 (Homo sapiens), sequence (P05556 whole entry, looked up): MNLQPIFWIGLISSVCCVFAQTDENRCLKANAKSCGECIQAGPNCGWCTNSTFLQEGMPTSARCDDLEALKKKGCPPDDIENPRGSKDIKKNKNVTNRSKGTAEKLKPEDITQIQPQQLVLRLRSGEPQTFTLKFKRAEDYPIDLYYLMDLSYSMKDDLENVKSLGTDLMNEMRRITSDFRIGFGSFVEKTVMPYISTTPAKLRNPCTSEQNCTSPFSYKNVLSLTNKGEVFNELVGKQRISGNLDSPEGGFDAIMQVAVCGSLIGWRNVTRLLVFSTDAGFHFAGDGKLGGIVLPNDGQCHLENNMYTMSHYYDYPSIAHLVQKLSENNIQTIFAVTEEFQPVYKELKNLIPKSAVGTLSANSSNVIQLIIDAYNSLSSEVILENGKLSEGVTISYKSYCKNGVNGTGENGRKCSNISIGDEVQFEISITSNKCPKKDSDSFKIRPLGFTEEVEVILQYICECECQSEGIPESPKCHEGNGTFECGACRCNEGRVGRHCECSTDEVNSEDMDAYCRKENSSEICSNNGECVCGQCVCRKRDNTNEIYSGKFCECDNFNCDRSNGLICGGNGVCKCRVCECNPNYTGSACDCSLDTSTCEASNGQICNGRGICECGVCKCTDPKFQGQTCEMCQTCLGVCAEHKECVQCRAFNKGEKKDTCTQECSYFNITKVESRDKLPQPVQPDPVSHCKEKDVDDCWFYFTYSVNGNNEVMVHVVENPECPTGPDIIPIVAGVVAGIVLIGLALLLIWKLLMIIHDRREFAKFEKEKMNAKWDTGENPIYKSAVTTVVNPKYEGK
Integrin beta-1 (Homo sapiens) + Integrin alpha-4 (Homo sapiens), sequence (P13612 whole entry, looked up): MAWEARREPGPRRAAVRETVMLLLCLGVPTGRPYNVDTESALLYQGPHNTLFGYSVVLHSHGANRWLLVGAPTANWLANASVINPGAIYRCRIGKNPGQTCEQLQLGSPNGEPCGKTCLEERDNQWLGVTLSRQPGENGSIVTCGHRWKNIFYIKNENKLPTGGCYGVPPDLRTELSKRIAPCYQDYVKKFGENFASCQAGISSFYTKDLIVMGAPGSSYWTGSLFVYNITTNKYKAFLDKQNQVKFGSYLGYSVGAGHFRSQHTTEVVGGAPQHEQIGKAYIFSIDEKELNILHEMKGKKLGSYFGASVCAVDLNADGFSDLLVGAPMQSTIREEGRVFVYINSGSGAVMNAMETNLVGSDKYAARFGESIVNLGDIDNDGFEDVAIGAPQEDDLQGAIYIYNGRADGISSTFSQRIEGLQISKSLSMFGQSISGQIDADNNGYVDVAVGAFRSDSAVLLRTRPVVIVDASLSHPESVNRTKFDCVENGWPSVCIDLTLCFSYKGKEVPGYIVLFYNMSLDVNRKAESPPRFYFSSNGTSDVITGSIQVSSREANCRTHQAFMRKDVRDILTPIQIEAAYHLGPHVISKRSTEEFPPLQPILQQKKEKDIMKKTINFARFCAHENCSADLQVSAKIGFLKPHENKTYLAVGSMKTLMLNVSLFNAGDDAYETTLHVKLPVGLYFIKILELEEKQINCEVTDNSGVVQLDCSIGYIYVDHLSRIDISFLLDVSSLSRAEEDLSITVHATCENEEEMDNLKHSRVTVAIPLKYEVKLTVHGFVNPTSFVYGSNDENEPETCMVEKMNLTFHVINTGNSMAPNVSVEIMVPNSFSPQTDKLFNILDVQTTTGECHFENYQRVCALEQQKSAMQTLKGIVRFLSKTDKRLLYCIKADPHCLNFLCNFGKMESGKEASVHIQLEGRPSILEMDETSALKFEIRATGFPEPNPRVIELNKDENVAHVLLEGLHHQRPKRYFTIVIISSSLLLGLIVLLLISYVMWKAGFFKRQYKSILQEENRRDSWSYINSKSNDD

inhibition, inactive:
COc1ccc2oc(=O)c(-c3nc(C)cs3)cc2c1 9.09%
CC(=O)Oc1cc(C(C)C)c(OCCN(C)C)cc1C -0.24%
O=C(NNC(=O)c1cccs1)c1ccco1 -3.04%
CC(C)Oc1ccc(C(CC(=O)O)c2ccc(F)cc2)cc1 (stereo not drawn) 9.09%
Cc1ccccc1-c1coc2cc(O)ccc2c1=O -21.7%
CCN(CC)CCOC(=O)C1(C2CCCCC2)CCCCC1 5.36%
NC(=O)OCC(COC(N)=O)c1ccccc1 1.62%
CC(C)[N+]1(C)[C@@H]2CC[C@H]1CC(OC(=O)C(CO)c1ccccc1)C2 (stereo partly drawn) 27.7%
Cc1ccccc1OCCSc1nc2ncnc(N)c2[nH]1 8.15%
CC(=O)NCCCCCCNC(C)=O 4.42%
CCN(Cc1ccncc1)Cc1nc(Cc2ccccc2Cl)no1 -12.4%
CCOC(=O)NN1C(=O)c2ccccc2NC1c1ccc(OC)c(OC)c1 (stereo not drawn) 7.22%
COc1ccc2c(c1)c(CC(=O)O)c(C)n2C(=O)c1ccc(Cl)cc1 -25.4%
CC1=CC2(O)OCCN(CCO)C2=CC1=O (stereo not drawn) -12.4%
Cc1ccccc1C(OCCN(C)C)c1ccccc1 (stereo not drawn) 10.9%
COC1(C)CC2C(CC1OC(=O)c1cc([N+](=O)[O-])cc([N+](=O)[O-])c1)C2(C)C (stereo not drawn) -3.97%
O=C1OC(c2ccc(O)cc2)(c2ccc(O)cc2)c2ccccc21 9.09%
Cn1c(=O)c2c(ncn2CC(O)CO)n(C)c1=O (stereo not drawn) 11.9%
Cc1cnc(C(=O)N2CCCC(C(=O)c3ccc(Cl)cc3C)C2)cn1 (stereo not drawn) -2.11%
CN(C)C(=O)C12CCC(C)(c3nc4ccccc4nc31)C2(C)C (stereo not drawn) 0.69%
CCOC(=O)c1ccc(N2C(=O)C(CC(N)=O)N(CCc3ccc(OC)c(OC)c3)C2=S)cc1 (stereo not drawn) -10.5%
Cc1cnc(C(=O)NCCc2ccc(S(=O)(=O)NC(=O)NC3CCCCC3)cc2)cn1 -9.57%
COc1cccc2c1C(=O)O/C2=C/c1ccc2c(c1)OCO2 -3.04%
COc1ccc(C2N3CC4(C)CN2CC(C)(C3)C4)cc1OC (stereo not drawn) -0.24%

Tested on: not listed separately
Assay: superoxide lowering in aged yeast cells, pilot screen, validation compound set (AID 2706);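 note: yeast exposed to compound for one week at 30 degrees C before staining; 100% = mean of all compound wells on the same plate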
Conditions: S. cerevisiae aging, superoxide DHE fluorescence; at 10 µM, hits give low values

Superoxide response (% of plate), inactive:
Cc1ccc2[nH]c3c(c2c1)CN(C)CC3 99.8%
COc1ccc2[nH]c3c(c2c1)CCn1c-3nc2ccccc2c1=O 95.3%
CC(=O)O[C@H]1CSC[C@H]1NC(=O)c1ccccc1 104%
CC(=O)Oc1ccc2occ(/C=N/c3cc(=O)[nH]c(=S)[nH]3)c(=O)c2c1 90.5%
O=C(O)CCSc1nc2ccccc2s1 115%
CCOc1ccc(C(=O)/C=C/c2cc(OC)c(OC)c(OC)c2)cc1 91.6%
COC(=O)c1cc(OC)c(OC)c(OC)c1[N+](=O)[O-] 107%
COC(=O)c1[nH]c2ccccc2c1NC(=O)CN1CCN(C/C=C/c2ccccc2)CC1 98%
Cc1ncc([N+](=O)[O-])n1CC(C)O (stereo not drawn) 100%
Clc1ccccc1CN1CCc2sccc2C1 87.2%
CC[C@]1(O)C[C@@H]2CN(CCc3c([nH]c4ccccc34)[C@@](C(=O)OC)(c3cc4c(cc3OC)N(C)[C@H]3[C@@](O)(C(=O)OC)[C@H](OC(C)=O)[C@]5(CC)C=CCN6CC[C@]43[C@@H]65)C2)C1 86.7%
O=C(CCCN1CC=C(n2c(=O)[nH]c3ccccc32)CC1)c1ccc(F)cc1 97.2%
CCOc1cccc(N2C(=O)CC(N(CCc3ccc(OC)c(OC)c3)C(=O)CC)C2=O)c1 (stereo not drawn) 94%
COC(=O)C1=C(C)NC(C)=C(C(=O)OC)C1c1ccccc1[N+](=O)[O-] 93.7%
CC(COc1ccccc1)NC(C)C(O)c1ccc(O)cc1 (stereo not drawn) 107%
COc1ccc2oc(=O)c(-c3nc(C)cs3)cc2c1 89.3%
CC(=O)Oc1cc(C(C)C)c(OCCN(C)C)cc1C 106%
O=C(NNC(=O)c1cccs1)c1ccco1 95.2%
CC(C)Oc1ccc(C(CC(=O)O)c2ccc(F)cc2)cc1 (stereo not drawn) 105%
Cc1ccccc1-c1coc2cc(O)ccc2c1=O 89.2%
CCN(CC)CCOC(=O)C1(C2CCCCC2)CCCCC1 110%
NC(=O)OCC(COC(N)=O)c1ccccc1 92.5%
CC(C)[N+]1(C)[C@@H]2CC[C@H]1CC(OC(=O)C(CO)c1ccccc1)C2 (stereo partly drawn) 94.6%
Cc1ccccc1OCCSc1nc2ncnc(N)c2[nH]1 97.8%
CC(=O)NCCCCCCNC(C)=O 85.1%
CCN(Cc1ccncc1)Cc1nc(Cc2ccccc2Cl)no1 111%
CCOC(=O)NN1C(=O)c2ccccc2NC1c1ccc(OC)c(OC)c1 (stereo not drawn) 99.5%
COc1ccc2c(c1)c(CC(=O)O)c(C)n2C(=O)c1ccc(Cl)cc1 109%
CC1=CC2(O)OCCN(CCO)C2=CC1=O (stereo not drawn) 103%
Cc1ccccc1C(OCCN(C)C)c1ccccc1 (stereo not drawn) 106%
COC1(C)CC2C(CC1OC(=O)c1cc([N+](=O)[O-])cc([N+](=O)[O-])c1)C2(C)C (stereo not drawn) 114%
O=C1OC(c2ccc(O)cc2)(c2ccc(O)cc2)c2ccccc21 99.3%
Cn1c(=O)c2c(ncn2CC(O)CO)n(C)c1=O (stereo not drawn) 93.5%
Cc1cnc(C(=O)N2CCCC(C(=O)c3ccc(Cl)cc3C)C2)cn1 (stereo not drawn) 109%
CN(C)C(=O)C12CCC(C)(c3nc4ccccc4nc31)C2(C)C (stereo not drawn) 95.4%
CCOC(=O)c1ccc(N2C(=O)C(CC(N)=O)N(CCc3ccc(OC)c(OC)c3)C2=S)cc1 (stereo not drawn) 107%
Cc1cnc(C(=O)NCCc2ccc(S(=O)(=O)NC(=O)NC3CCCCC3)cc2)cn1 95.2%
COc1cccc2c1C(=O)O/C2=C/c1ccc2c(c1)OCO2 106%
COc1ccc(C2N3CC4(C)CN2CC(C)(C3)C4)cc1OC (stereo not drawn) 96.9%
